# This is part of a sample that, as a whole, favours compounds with a hit. Of some 79,000 tested, about 15% had one in any assay. Calls of active or inactive are those of the source. Rule as the data show it: active = growth inhibition above about 70%; inactive = the rest.
# Test: NCI Yeast Anticancer Drug Screen. Data for the mlh1 rad18 strain (AID 175)
# Conditions: S. cerevisiae mlh1 rad18 strain growth inhibition; at 50.0 µM; hits give high values
# Procedure, shortened: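 Vehicle-treated cultures served as the reference for growth inhibition in a yeast strain carrying DNA damage repair alterations exposed to each compound.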
row,Structure (SMILES),growth inhibition
1,O=C(c1ccccc1)C1(c2ccccc2)CCCCC1,32.6% (inactive)
2,CCN(CC)CCC(=O)c1ccc(OC)cc1,8.15% (inactive)
3,COc1cccc(Nc2nc(NS(=O)(=O)c3cc(C)c(Cl)cc3S)n[nH]2)c1,15.8% (inactive)
4,Cc1ccc(N=Nc2c(O)n(C)c(=O)n(C)c2=O)cc1C,-12.8% (inactive)
5,Cn1c(=O)c2[nH]c(SCC(=O)O)nc2n(C)c1=O,-3.65% (inactive)
6,Cc1cc2c(=O)cc(-c3ccc(C(F)(F)F)cc3)oc2c(C(=O)O)c1C,12.8% (inactive)
7,Cc1cnc2cccc(C)c2c1Cl,-3.3% (inactive)
8,CO/N=C1/c2sccc2[C@H](NC(=O)C(Cc2ccccc2)NC(=O)OC(C)(C)C)[C@@H]1O (stereo not given in full),13.7% (inactive)
9,C(=Nc1ccc2ccccc2c1)c1cccs1,-0.6% (inactive)
10,O=C(Nc1ccc2ccccc2c1)C(F)(F)F,-8.95% (inactive)
11,CCCCCCCC(=O)NN(Cn1c(=S)sc2ccccc21)Cn1c(=S)sc2ccccc21,6.65% (inactive)
12,Cc1cc(=O)oc2c(CNC(Cc3ccccc3)C(=O)O)c(O)ccc12 (stereo not given),-69% (inactive)
13,O=C(N/N=C/c1ccc(Cl)cc1)c1ccccc1NC(=O)C1CC1,33.2% (inactive)
14,CN(C)C1CS(=O)(=O)OC2=C1COCC2 (stereo not given),2.55% (inactive)
15,COc1cc2cccc(NC(=O)c3cc(OC)c(OC)c(OC)c3Br)c2cc1OC,20.7% (inactive)
16,CCOCCOCCOC(=O)CC(C)=O,-11.5% (inactive)
17,CC(CO)CCC(=O)C(C)C1CC2(C)CCC3C(CCC4CC(O)CCC43C)C2C12SCCS2 (stereo not given),-0.25% (inactive)
18,C(=Nc1ccc(N2CCOCC2)cc1)c1ccc2c(c1)OCO2,-22% (inactive)
19,Cc1ccc(S(=O)(=O)NCNS(=O)(=O)c2ccc(C)cc2)cc1,-35.6% (inactive)
20,COc1cc(/C=C/C(=O)N[C@@H]2C(=O)N3[C@@H]2SC(C)(C)[C@@H]3C(=O)O)cc(OC)c1OC,-43.9% (inactive)

row,Structure (SMILES),growth inhibition
1,O=P(O)(O)c1ccc(Cl)cc1,-9.4% (inactive)
2,CC1(C)CC2(C)OC3(C)CC(C)(C)OC3(C)OC2(C)O1 (stereo not given),-10.3% (inactive)
3,NC(=S)NNCC(=O)CC(O)(C(F)(F)F)C(F)(F)Cl (stereo not given),-0.65% (inactive)
4,Oc1c(O)c(Cc2ccccc2)c(Cc2ccccc2)c(Cc2ccccc2)c1Cc1ccccc1,12.8% (inactive)
5,COC(=O)c1cc(C)c(C(=O)O)c(C)c1,14.9% (inactive)
6,CC(C)(C)OC(=O)CC1(C)NC(C(=O)O)C(C)(C)S1 (stereo not given),10.8% (inactive)
7,O=C(c1ccc([N+](=O)[O-])cc1)c1cc2ccccc2oc1=O,-9% (inactive)
8,CCCCCCCSCC1OC(n2cnc3c(N)ncnc32)C(O)C1O (stereo not given),9.3% (inactive)
9,CC1N(N2C(=O)CS(=O)(=O)C2C)C(=O)CS1(=O)=O (stereo not given),37% (inactive)
10,CN(CCN(C)C(=O)CCn1cc(F)c(=O)[nH]c1=O)C(=O)CCn1cc(F)c(=O)[nH]c1=O,29.9% (inactive)
11,COc1cc2c(c3c1CCC(C)(C)O3)Cc1c(cc(OC)c(OC)c1CCC(C)(C)O)O2,7.6% (inactive)
12,NCC(=O)NCCC(=O)O,-4.6% (inactive)
13,CC(=O)OCC1COC(C)(c2ccccc2)O1 (stereo not given),-9.55% (inactive)
14,CC/C(=C\c1ccc(OC)cc1)c1ccc(OC)cc1,-5.05% (inactive)
15,CC(=O)OC(C)=O,-16.4% (inactive)
16,NC(=O)N1CCCCC1,4.65% (inactive)
17,C=C1C(=O)OC2(C)CCC1CC1OC1(C)CC/C=C(\C)CCC2OC(C)=O (stereo not given),7.85% (inactive)
18,CCc1nc(N)nc(C(=O)NCCNC(=O)c2nc(N)nc(CC)c2C)c1C,-45.5% (inactive)
19,COC(=O)C(=O)C(C(=O)c1cccc2ccccc12)c1nc2n(c1O)C(=N)N=N2 (stereo not given),0.8% (inactive)
20,O=[N+]([O-])c1ccc(-c2ccc(-c3ccccc3)cc2)cc1,-3.6% (inactive)
